Assay results taken from PubChem BioAssay (Tox21).
A number with no mark means an inactive call. Inconclusive results are not listed. A call without a number means that no potency is given here. Activity calls are given as the source filed them. The call rests on the fitted dose curve; in most records, active means well fitted curve in the direction sought with a large enough effect in the repeat runs; inconclusive means weak or mixed curves; inactive means no such curve, though single readings can be large; an effect the other way counts as inactive or inconclusive.

Key:
[1] = qHTS RealTime-Glo MT Cell Viability Assay in HEK293 cells - 40 hour (AID 1224874); details: RealTime-Glo luminescence; max response: active compounds read low; further: nearly all actives have a fitted effect of over 50% in size; further: potency means the concentration at half of the fitted maximal effect
Summary of the method: (§1)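 Luminescence, which tracks viable cell number through reduction of the prosubstrate to a NanoLuc substrate, was read over continuous 37 C culture. Cells (600/well) were premixed with reagent and rested 5 h before 23 nL of compound in DMSO was pinned.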

[2] = A CellTox Green Cytotoxicity Assay to monitor cytotoxicity in HEK293 cells - 24 hour (AID 1224875); details: CellTox Green fluorescence; series mostly up to 76.8 µM; further: nearly all actives have a fitted effect of over 45% in size
Summary of the method: (§2)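 Fluorescence from a DNA-binding dye excluded by viable cells was measured repeatedly in the same HEK293 wells (600 cells/well) during continuous compound exposure at 37 C. Each assay gives one read point: 0, 8, 16, 24, 32 or 40 h.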

[3] = A CellTox Green Cytotoxicity Assay to monitor cytotoxicity in HepG2 cells - 16 hour (AID 1224876); details: CellTox Green fluorescence; series mostly up to 76.8 µM; further: nearly all actives have a fitted effect of over 45% in size
Summary of the method: (§3)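 Real-time cytotoxicity: fluorescence of a cell-impermeant cyanine dye binding DNA of dead HepG2 cells, measured repeatedly (0–40 h) during compound exposure at 37 C. Cells seeded 600/well with reagent, dosed after 5 h.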

[4] = qHTS RealTime-Glo MT Cell Viability Assay in HepG2 cells - 32 hour (AID 1224877); details: RealTime-Glo luminescence; series mostly up to 76.8 µM; further: nearly all actives have a fitted effect of over 55% in size
Summary of the method: (§4)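 Real-time, nonlytic viability: 600 HepG2 cells/well mixed with NanoLuc enzyme plus prosubstrate; 5 h settle, compound (DMSO) added by pintool; luminescence monitored over 40 h at 37 C.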

[5] = A CellTox Green Cytotoxicity Assay to monitor cytotoxicity in HepG2 cells - 24 hour (AID 1224878); details: CellTox Green fluorescence; series mostly up to 76.8 µM; further: nearly all actives have a fitted effect of over 45% in size
Summary of the method: as §3

[6] = A CellTox Green Cytotoxicity Assay to monitor cytotoxicity in HepG2 cells - 40 hour (AID 1224879); details: CellTox Green fluorescence; series mostly up to 76.8 µM; further: nearly all actives have a fitted effect of over 40% in size; further: potency means the concentration at half of the fitted maximal effect
Summary of the method: as §3

[7] = qHTS RealTime-Glo MT Cell Viability Assay in HEK293 cells - 0 hour (AID 1224880); details: RealTime-Glo luminescence; series mostly up to 76.8 µM; further: top concentration of the series differs between compounds; nearly all actives have a fitted effect of over 45% in size
Summary of the method: as §1

[8] = A CellTox Green Cytotoxicity Assay to monitor cytotoxicity in HEK293 cells - 32 hour (AID 1224881); details: CellTox Green fluorescence; series mostly up to 76.8 µM; further: nearly all actives have a fitted effect of over 40% in size
Summary of the method: as §2

[9] = A CellTox Green Cytotoxicity Assay to monitor cytotoxicity in HepG2 cells - 0 hour (AID 1224882); details: CellTox Green fluorescence; series mostly up to 76.8 µM; further: nearly all actives have a fitted effect of over 35% in size
Summary of the method: as §3

[10] = A CellTox Green Cytotoxicity Assay to monitor cytotoxicity in HepG2 cells - 32 hour (AID 1224883); details: CellTox Green fluorescence; series mostly up to 76.8 µM; further: nearly all actives have a fitted effect of over 50% in size; further: potency means the concentration at half of the fitted maximal effect
Summary of the method: as §3

[11] = A CellTox Green Cytotoxicity Assay to monitor cytotoxicity in HEK293 cells - 8 hour (AID 1224884); details: CellTox Green fluorescence; series mostly up to 76.8 µM; further: nearly all actives have a fitted effect of over 35% in size
Summary of the method: as §2

[12] = qHTS RealTime-Glo MT Cell Viability Assay in HepG2 cells - 16 hour (AID 1224885); details: RealTime-Glo luminescence; series mostly up to 76.8 µM; further: nearly all actives have a fitted effect of over 50% in size
Summary of the method: as §4

[13] = qHTS RealTime-Glo MT Cell Viability Assay in HEK293 cells - 8 hour (AID 1224887); details: RealTime-Glo luminescence; series mostly up to 76.8 µM; further: top concentration of the series differs between compounds; nearly all actives have a fitted effect of over 50% in size
Summary of the method: as §1

[14] = A CellTox Green Cytotoxicity Assay to monitor cytotoxicity in HEK293 cells - 16 hour (AID 1224888); details: CellTox Green fluorescence; series mostly up to 76.8 µM; further: nearly all actives have a fitted effect of over 35% in size
Summary of the method: as §2

[15] = qHTS RealTime-Glo MT Cell Viability Assay in HepG2 cells - 0 hour (AID 1224889); details: RealTime-Glo luminescence; series mostly up to 76.8 µM; further: nearly all actives have a fitted effect of over 50% in size
Summary of the method: as §4

[16] = A CellTox Green Cytotoxicity Assay to monitor cytotoxicity in HepG2 cells - 8 hour (AID 1224890); details: CellTox Green fluorescence; series mostly up to 76.8 µM; further: nearly all actives have a fitted effect of over 45% in size
Summary of the method: as §3

[17] = qHTS assay to identify small molecule antagonists of the estrogen receptor alpha (ER-alpha) signaling pathway using the BG1 cell line in the presence of 0.1 nM 17-beta-estradiol - cell viability counter screen (AID 1259241); details: VM7Luc4E2 (BG1) viability, CellTiter-Fluor protease, 22 h, 0.1 nM estradiol agonist added; series mostly up to 92.4 µM; further: nearly all actives have a fitted effect of over 40% in size
Summary of the method: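 Following 5 days in phenol red-free medium with charcoal-stripped serum, VM7Luc4E2 cells received test compounds alongside 0.1 nM 17beta-estradiol (final) at 37C for 22 hr. Live cells were then quantified via protease-substrate fluorescence.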

[18] = qHTS assay to identify small molecule antagonists of the androgen receptor (AR) signaling pathway using the MDA cell line in the presence of 0.5 nM R1881 - cell viability counter screen (AID 1259242); details: MDA-kb2 viability, CellTiter-Fluor protease fluorescence, 16 h; series mostly up to 92.4 µM; further: nearly all actives have a fitted effect of over 45% in size
Summary of the method: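 Live-cell protease activity was measured by CellTiter-Fluor fluorescence after 30 min. Before that, MDA-kb2 MMTV-luciferase cells had 16 hr at 37C without CO2, exposed to test compounds and 0.5 nM R1881 final.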

[19] = qHTS RealTime-Glo MT Cell Viability Assay in HEK293 cells - 24 hour (AID 1224886); details: RealTime-Glo luminescence; series mostly up to 76.8 µM; further: nearly all actives have a fitted effect of over 50% in size; further: potency means the concentration at half of the fitted maximal effect; on activity change, negative = cytotoxicity: top concentration of the series differs between compounds
Summary of the method: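 Cells + reagent dispensed (600 cells/well, HEK293) → 5 h at 37 C/5% CO2 → 23 nL compound in DMSO pinned → 40 h at 37 C → luminescence read at 0, 8, 16, 24, 32, 40 h.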

[20] = biological target: Androgen receptor (Homo sapiens) (UniProt P10275); experiment: qHTS assay to identify small molecule antagonists of the androgen receptor (AR) signaling pathway using the MDA cell line in the presence of 0.5 nM R1881 (AID 1259243); details: MDA-kb2 MMTV-luciferase, R1881 0.5 nM, 16 h; series mostly up to 92.4 µM; further: nearly all actives have a fitted effect of over 50% in size
Androgen receptor (Homo sapiens), sequence (P10275 whole entry, looked up): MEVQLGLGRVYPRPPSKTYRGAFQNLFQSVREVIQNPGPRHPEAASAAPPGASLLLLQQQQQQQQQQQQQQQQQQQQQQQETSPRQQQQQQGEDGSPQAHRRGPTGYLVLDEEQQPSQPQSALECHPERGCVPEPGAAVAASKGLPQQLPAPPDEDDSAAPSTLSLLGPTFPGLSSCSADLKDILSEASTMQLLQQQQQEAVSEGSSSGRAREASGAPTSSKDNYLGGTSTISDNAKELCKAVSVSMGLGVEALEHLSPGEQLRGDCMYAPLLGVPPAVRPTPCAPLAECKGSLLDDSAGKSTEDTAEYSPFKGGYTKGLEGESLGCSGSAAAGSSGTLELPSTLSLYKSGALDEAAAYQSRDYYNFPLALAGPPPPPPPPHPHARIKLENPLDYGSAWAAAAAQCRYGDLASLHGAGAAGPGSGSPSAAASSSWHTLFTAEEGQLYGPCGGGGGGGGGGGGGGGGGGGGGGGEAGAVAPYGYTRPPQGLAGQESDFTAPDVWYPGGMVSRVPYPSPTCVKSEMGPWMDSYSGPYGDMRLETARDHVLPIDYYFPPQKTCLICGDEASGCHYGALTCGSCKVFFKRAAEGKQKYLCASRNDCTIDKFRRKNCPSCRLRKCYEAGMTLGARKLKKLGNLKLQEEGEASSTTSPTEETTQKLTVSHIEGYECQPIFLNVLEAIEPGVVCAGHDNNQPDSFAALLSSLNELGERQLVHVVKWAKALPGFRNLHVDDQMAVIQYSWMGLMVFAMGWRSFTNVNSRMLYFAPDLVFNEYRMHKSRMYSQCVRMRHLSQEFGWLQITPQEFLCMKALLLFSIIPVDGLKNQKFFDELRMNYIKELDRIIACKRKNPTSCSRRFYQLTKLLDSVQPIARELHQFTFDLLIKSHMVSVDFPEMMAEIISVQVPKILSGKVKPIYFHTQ
Summary of the method: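 Luminescent reporter readout (ONE-Glo, 30 min, room temperature) after 16 hr co-treatment of MDA-kb2 cells with test compounds and 0.5 nM R1881 final, at 37C without CO2. The MMTV-driven luciferase responds to both AR and GR.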

SMILES: CC[C@@H]1C[C@H](N(Cc2cc(C(F)(F)F)cc(C(F)(F)F)c2)C(C)=O)c2cc(C(F)(F)F)ccc2N1C(=O)OC(C)C
- max response [1]: -22.8%
- Potency [2]: inactive
- Potency [3]: inactive
- Potency [4]: inactive
- Potency [5]: inactive
- Potency [6]: inactive
- Potency [7]: inactive
- Potency [8]: inactive
- Potency [9]: inactive
- Potency [10]: inactive
- Potency [11]: inactive
- Potency [12]: inactive
- Potency [13]: inactive
- Potency [14]: inactive
- Potency [15]: inactive
- Potency [16]: inactive
- Potency [17]: inactive
- Potency [18]: inactive

SMILES: CCN(CCO)CCCC(C)Nc1ccnc2cc(Cl)ccc12 (stereo unspecified)
- max response [1]: -1.22%
- activity change [2]: -1.16% [at 6.97 µM, active compounds read high]
- cytotoxicity increase [3]: 19.7% [at 6.97 µM]
- activity change, negative = cytotoxic [4]: 2.34% [at 6.97 µM]
- cytotoxicity [5]: 14.8% [at 6.97 µM]
- cytotoxicity increase [6]: 10.5% [at 6.97 µM]
- activity change, negative = cytotoxicity [7]: 3.38% [at 6.97 µM]
- cytotoxicity increase [8]: -1.54% [at 6.97 µM]
- cytotoxicity [9]: 10% [at 6.97 µM]
- cytotoxicity increase [10]: 10.8% [at 6.97 µM]
- cytotoxicity increase [11]: 0.302% [at 6.97 µM]
- activity change, negative = cytotoxic [12]: 4.27% [at 6.97 µM]
- activity change, negative = cytotoxicity [19]: -0.518% [at 6.97 µM]
- activity change, negative = cytotoxicity [13]: 0.498% [at 6.97 µM]
- activity change [14]: -1.57% [at 6.97 µM, active compounds read high]
- activity change, negative = cytotoxicity [15]: 5.1% [at 6.97 µM]
- cytotoxicity increase [16]: 17.5% [at 6.97 µM]
- viability change, negative = cytotoxic [18]: -0.563% [at 8.39 µM]

SMILES: CC[C@]12CCCN3CCc4c(n(c5ccccc45)C(=O)C1)[C@@H]32
- Potency [1]: 4.25 µM (active)
- Potency [2]: inactive
- Potency [3]: inactive
- Potency [4]: inactive
- Potency [5]: inactive
- Potency [6]: 6.74 µM (active)
- Potency [7]: inactive
- Potency [8]: inactive
- Potency [9]: inactive
- Potency [10]: 6.74 µM (active)
- Potency [11]: inactive
- Potency [12]: inactive
- Potency [19]: 4.77 µM (active)
- Potency [14]: inactive
- Potency [15]: inactive
- Potency [16]: inactive
- Potency [17]: inactive
- Potency [18]: inactive
- Potency [20]: inactive

SMILES: Cc1cc(NC(=O)C(=O)O)cc(C)c1Oc1ccc(O)c2c1CCC2
- max response [1]: -8.77%
- Potency [2]: inactive
- Potency [3]: inactive
- Potency [4]: inactive
- Potency [5]: inactive
- Potency [6]: inactive
- Potency [7]: inactive
- Potency [8]: inactive
- Potency [9]: inactive
- Potency [10]: inactive
- Potency [11]: inactive
- Potency [12]: inactive
- Potency [19]: inactive
- Potency [13]: inactive
- Potency [14]: inactive
- Potency [16]: inactive
- Potency [17]: inactive
- Potency [18]: inactive
- Potency [20]: inactive

SMILES: CC(C)NCC(O)COc1ccc(CC(N)=O)cc1 (stereo unspecified)
- max response [1]: -1.4%
- Potency [2]: inactive
- Potency [3]: inactive
- Potency [4]: inactive
- Potency [5]: inactive
- Potency [6]: inactive
- Potency [7]: inactive
- Potency [8]: inactive
- Potency [9]: inactive
- Potency [10]: inactive
- Potency [12]: inactive
- Potency [19]: inactive
- Potency [13]: inactive
- Potency [14]: inactive
- Potency [15]: inactive
- Potency [16]: inactive
- Potency [17]: inactive
- Potency [18]: inactive

SMILES: CNS(=O)(=O)Cc1ccc2[nH]cc(CCN(C)C)c2c1
- max response [1]: 2.61%
- Potency [2]: inactive
- Potency [3]: inactive
- Potency [4]: inactive
- Potency [5]: inactive
- Potency [6]: inactive
- Potency [7]: inactive
- Potency [8]: inactive
- Potency [9]: inactive
- Potency [10]: inactive
- Potency [11]: inactive
- Potency [12]: inactive
- Potency [19]: inactive
- Potency [13]: inactive
- Potency [14]: inactive
- Potency [15]: inactive
- Potency [16]: inactive
- Potency [18]: inactive

SMILES: CC/C(=C\C(=N/O)C(N)=O)C(C)[N+](=O)[O-] (stereo unspecified)
- max response [1]: 22.3%
- Potency [3]: inactive
- Potency [4]: inactive
- Potency [5]: inactive
- Potency [6]: inactive
- Potency [7]: inactive
- Potency [8]: inactive
- Potency [9]: inactive
- Potency [10]: inactive
- Potency [11]: inactive
- Potency [12]: inactive
- Potency [13]: inactive
- Potency [14]: inactive
- Potency [15]: inactive
- Potency [16]: inactive
- Potency [17]: inactive
- Potency [18]: inactive

SMILES: O=[N+]([O-])c1cccc(Cl)c1Cl
- max response [1]: -16.4%
- Potency [3]: inactive
- Potency [4]: inactive
- Potency [5]: inactive
- Potency [6]: inactive
- Potency [7]: inactive
- Potency [9]: inactive
- Potency [10]: inactive
- Potency [11]: inactive
- Potency [12]: inactive
- Potency [19]: inactive
- Potency [13]: inactive
- Potency [14]: inactive
- Potency [15]: inactive
- Potency [16]: inactive
- Potency [17]: inactive
- Potency [18]: inactive

SMILES: c1ccc(-c2nc[nH]c2-c2ccccc2)cc1
- max response [1]: -25%
- Potency [2]: inactive
- Potency [4]: inactive
- Potency [7]: inactive
- Potency [8]: inactive
- Potency [12]: inactive
- Potency [19]: inactive
- Potency [13]: inactive
- Potency [14]: inactive
- Potency [15]: inactive
- Potency [17]: inactive
- Potency [18]: inactive
